The source of these data is the OligoGym collection.
Note: reference of the scale not given here.

The first test concerns the target FBLIM1. The experiment in a line: pooled miR-30 sensor sort-seq; sequence = guide strand. The note with it: shRNA.
On to TAATAAACCAGTAGACAGGAAA, for which the sensor-assay potency score (higher = more potent) is -1.08.
In the case of TTTCATGGAAGTTTCTTCCCAT, the sensor-assay potency score (higher = more potent) was 0.731.
Regarding TTGAAGAGCTGCATAGGTGCAG, the sensor-assay potency score (higher = more potent) was 0.627.
In turn, TCGACAGACAGGAGGATCCTGC showed a sensor-assay potency score (higher = more potent) of -0.78.
On to TTTCCTGTAGAAGTCGTCCAGG, for which the sensor-assay potency score (higher = more potent) is -0.297.
As to TCTAAGTCTGCAATGAGTGAGG, the sensor-assay potency score (higher = more potent) is -0.617.
In turn, TGAAGAGCTGCATAGGTGCAGC gave a sensor-assay potency score (higher = more potent) of -0.713.
Take TTTCTCAACAGGTTCTGCCGGG: the sensor-assay potency score (higher = more potent) was 0.497.
For the sequence TTCTGGTAGAAGCTCTGCCCAG, the sensor-assay potency score (higher = more potent) was -1.24.
With TCTGGTAGAAGCTCTGCCCAGC, the sensor-assay potency score (higher = more potent) is -0.202.
The same measure, in the same setting: the result for TAGACAGGAAACTCTGGCCCAG reads -0.916; that for TTCTCAACAGGTTCTGCCGGGG, -0.331.

A further test addresses FBXL21. The test is described as above. The following applies: shRNA.
The sequence TTCAGTGTGAATTTCATCTAGG registered a sensor-assay potency score (higher = more potent) of 0.327.
Take TTCTTTGAAGAACGTCTCGAAT: the sensor-assay potency score (higher = more potent) was -1.19.
TTGAGTTGATAAAAACAACTGT had a sensor-assay potency score (higher = more potent) of 0.22.
As for TCAAATTCAAACTTTCTCCAAA, the sensor-assay potency score (higher = more potent) was -0.476.
TTAACATGAGTCTCGCTTGAGA showed a sensor-assay potency score (higher = more potent) of -0.687.
AACAACATTAACTCTAGGGGAA: the sensor-assay potency score (higher = more potent) is -0.232.
Same read-out and setting: then TAGAGTGTCACTATTATTGGCC, with 0.27; and TTTAATGATCTGCTGAATGAGA, with -0.579.
TGCATAACAACATTAACTCTAG gave a sensor-assay potency score (higher = more potent) of -0.667.
TCACACAGTCTTACAAACCTGA: the sensor-assay potency score (higher = more potent) was determined as 0.117.
Consider TAACAACATTAACTCTAGGGGA, for which the sensor-assay potency score (higher = more potent) is -0.101.
